The labels stand for the following.
T1: RBFOX1 RRM RbFoxmut (Fox-RRM*) (Homo sapiens, UniProt Q9NWB1 109-208, R118D;E147R;N151S;E152T)
T1 sequence: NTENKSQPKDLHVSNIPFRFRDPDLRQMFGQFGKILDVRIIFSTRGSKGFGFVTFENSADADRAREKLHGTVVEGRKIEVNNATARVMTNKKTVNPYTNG

B1: CAUACAC (DNA:RNA)
RNA: GGGAGACCGGAAUUCAGAUUGUCCCAUACACUUAAAUCCCGUCGUAGCCACCA
DNA 1: CAATCTGAATTCCGGTCTCCC
DNA 2: TGGTGGCTACGACGGGATT
B2: GUCUAGC (DNA:RNA)
RNA: B1 RNA with C25G, A26U, U27C, A28U, C29A, A30G
DNA 1: CAATCTGAATTCCGGTCTCCC
DNA 2: TGGTGGCTACGACGGGATT
B3: UUCCCGC (DNA:RNA)
RNA: B1 RNA with C25U, A26U, U27C, A28C, A30G
DNA 1: CAATCTGAATTCCGGTCTCCC
DNA 2: TGGTGGCTACGACGGGATT
B4: CCCGCGA (DNA:RNA)
RNA: B1 RNA with A26C, U27C, A28G, A30G, C31A
DNA 1: CAATCTGAATTCCGGTCTCCC
DNA 2: TGGTGGCTACGACGGGATT
B5: CAUUCUU (DNA:RNA)
RNA: B1 RNA with A28U, A30U, C31U
DNA 1: CAATCTGAATTCCGGTCTCCC
DNA 2: TGGTGGCTACGACGGGATT
B6: AAAGCCC (DNA:RNA)
RNA: B1 RNA with C25A, U27A, A28G, A30C
DNA 1: CAATCTGAATTCCGGTCTCCC
DNA 2: TGGTGGCTACGACGGGATT
B7: ACGCAUA (DNA:RNA)
RNA: GGGAGACCGGAAUUCAGAUUGUCCACGCAUAUUAAAUCCCGUCGUAGCCACCA
DNA 1: CAATCTGAATTCCGGTCTCCC
DNA 2: TGGTGGCTACGACGGGATT
B8: ACGCGUC (DNA:RNA)
RNA: B7 RNA with A29G, A31C
DNA 1: CAATCTGAATTCCGGTCTCCC
DNA 2: TGGTGGCTACGACGGGATT
B9: ACGCAUG (DNA:RNA)
RNA: B7 RNA with A31G
DNA 1: CAATCTGAATTCCGGTCTCCC
DNA 2: TGGTGGCTACGACGGGATT
B10: ACGCGCA (DNA:RNA)
RNA: B7 RNA with A29G, U30C
DNA 1: CAATCTGAATTCCGGTCTCCC
DNA 2: TGGTGGCTACGACGGGATT
B11: ACGCAUC (DNA:RNA)
RNA: B7 RNA with A31C
DNA 1: CAATCTGAATTCCGGTCTCCC
DNA 2: TGGTGGCTACGACGGGATT
B12: ACGCAGA (DNA:RNA)
RNA: B7 RNA with U30G
DNA 1: CAATCTGAATTCCGGTCTCCC
DNA 2: TGGTGGCTACGACGGGATT
B13: UCAUUGC (DNA:RNA)
RNA: B7 RNA with A25U, G27A, C28U, A29U, U30G, A31C
DNA 1: CAATCTGAATTCCGGTCTCCC
DNA 2: TGGTGGCTACGACGGGATT
B14: GAUAGUG (DNA:RNA)
RNA: B1 RNA with C25G, C29G, A30U, C31G
DNA 1: CAATCTGAATTCCGGTCTCCC
DNA 2: TGGTGGCTACGACGGGATT
B15: CGAUAGA (DNA:RNA)
RNA: B7 RNA with A25C, C26G, G27A, C28U, U30G
DNA 1: CAATCTGAATTCCGGTCTCCC
DNA 2: TGGTGGCTACGACGGGATT
B16: UGGUAGA (DNA:RNA)
RNA: B7 RNA with A25U, C26G, C28U, U30G
DNA 1: CAATCTGAATTCCGGTCTCCC
DNA 2: TGGTGGCTACGACGGGATT
B17: UGGUAUC (DNA:RNA)
RNA: B7 RNA with A25U, C26G, C28U, A31C
DNA 1: CAATCTGAATTCCGGTCTCCC
DNA 2: TGGTGGCTACGACGGGATT
B18: UGGUAAA (DNA:RNA)
RNA: B7 RNA with A25U, C26G, C28U, U30A
DNA 1: CAATCTGAATTCCGGTCTCCC
DNA 2: TGGTGGCTACGACGGGATT
B19: UGGUAUA (DNA:RNA)
RNA: B7 RNA with A25U, C26G, C28U
DNA 1: CAATCTGAATTCCGGTCTCCC
DNA 2: TGGTGGCTACGACGGGATT
B20: UGGUAGC (DNA:RNA)
RNA: B7 RNA with A25U, C26G, C28U, U30G, A31C
DNA 1: CAATCTGAATTCCGGTCTCCC
DNA 2: TGGTGGCTACGACGGGATT
B21: UGGUAUG (DNA:RNA)
RNA: B7 RNA with A25U, C26G, C28U, A31G
DNA 1: CAATCTGAATTCCGGTCTCCC
DNA 2: TGGTGGCTACGACGGGATT

Positions count from the first letter of the chain named. Whole data set: some 16,000 sequences, median “ka relative to ugcaugu” near 0.096, cut for the highest 2% near 0.35. This is one part of a sample in which the highest values are shown more often than they occur.

The target of this assay is T1, RBFOX1 RRM RbFoxmut (Fox-RRM*). Put plainly: EMSA; HiTS-Eq, 1 nM pool, 10 min; buffer printed only for the single-RNA assays: 10 mM Tris pH 7.5, 150 mM NaCl, 3.4 mM EDTA, 0.001% NP-40, 30 C. To be noted: tags: His6 N-terminal (pET28a); label: 5' 32P. Summed up:
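Purified wild-type or mutant RbFox RRM at increasing concentrations was equilibrated with 1 nM of 5′-radiolabelled RNA carrying 7 randomized nucleotides for 10 min in 50 µL. Unbound RNA was separated by 8% native PAGE and sequenced. Relative association constants came from read-count changes of each RNA species compared with the control reaction, normalised to the cognate motif.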
Consider B1, for which the binding signal is 0.0927 KA relative to UGCAUGU.
As to B2, the binding signal was 0.0934 KA relative to UGCAUGU.
Then B3, with 0.0732 KA relative to UGCAUGU; and B4, with 0.0823 KA relative to UGCAUGU.
For B5 the value was 0.101 KA relative to UGCAUGU; for B6, 0.066 KA relative to UGCAUGU; for B7, 0.152 KA relative to UGCAUGU.
For B8 the value was 0.0969 KA relative to UGCAUGU; for B9, 0.844 KA relative to UGCAUGU.
For B10, the binding signal was 0.15 KA relative to UGCAUGU.
For B11 the value was 0.355 KA relative to UGCAUGU; for B12, 0.106 KA relative to UGCAUGU; for B13, 0.12 KA relative to UGCAUGU.
Then B14, with 0.126 KA relative to UGCAUGU.
For the molecule B15, the binding signal is 0.101 KA relative to UGCAUGU.
Then B16, with 0.128 KA relative to UGCAUGU; and B17, with 0.356 KA relative to UGCAUGU; and B18, with 0.0843 KA relative to UGCAUGU.
As for B19, the binding signal is 0.157 KA relative to UGCAUGU.
For B20 the value was 0.102 KA relative to UGCAUGU.
In the case of B21, the binding signal was 1.27 KA relative to UGCAUGU.

Values taken from publication PMC9911399, “Two distinct binding modes provide the RNA-binding protein RbFox with extraordinary sequence specificity”.
